Inconclusive results are not listed. Calls of active or inactive are those of the source. Unless noted, the call rests on the fitted dose curve; in most records, active means well fitted curve in the direction sought with a large enough effect in the repeat runs; inconclusive means weak or mixed curves; inactive means no such curve, though single readings can be large; an effect the other way counts as inactive or inconclusive.
What was measured:
[1] = qHTS assay to identify small molecule agonists of the peroxisome proliferator-activated receptor delta (PPARd) signaling pathway - cell viability counter screen (AID 743211); further: nearly all actives have a fitted effect of over 55% in size
Procedure, shortened: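 In the same wells used for beta-lactamase reporter measurement, cytotoxicity is scored by CellTiter-Glo. HEK293H PPARd-bla cells receive compound for 17 h at 37C following a 5 h settling period.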

[2] = molecular target: Peroxisome proliferator-activated receptor delta (Homo sapiens) (UniProt Q03181); assay: qHTS assay to identify small molecule agonists of the peroxisome proliferator-activated receptor delta (PPARd) signaling pathway (AID 743212; calls by dose curve)
Procedure, shortened: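 HEK293H PPARd-bla cells; 5 h preincubation 37 C/5% CO2; compound (DMSO) 37 C; LiveBLAzer B/G FRET substrate 2 h RT; fluorescence intensity.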

[3] = qHTS assay to identify small molecule antagonists of the peroxisome proliferator-activated receptor delta (PPARd) signaling pathway - cell viability counter screen (AID 743213); further: nearly all actives have a fitted effect of over 50% in size
Procedure, shortened: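 PPARd-bla HEK293H cells were treated with compounds plus agonist L165041 (300 nM final) for 17 h at 37 C. Viability was then read in the same wells by CellTiter-Glo luminescence after 30 min at room temperature.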

[4] = molecular target: Peroxisome proliferator-activated receptor delta (Homo sapiens) (UniProt Q03181); assay: qHTS assay to identify small molecule antagonists of the peroxisome proliferator-activated receptor delta (PPARd) signaling pathway (AID 743215; active means well fitted inhibition curve with a large enough effect in the signal ratio in the repeat runs, not every such curve was filed as active; the % refers to the signal ratio;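 further: cells stimulated with agonist L165041 at 300 nM final during compound exposure; series mostly up to about 62 µM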)
Procedure, shortened: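 Inhibition of L165041-driven (300 nM final) PPARd signaling is scored in HEK293H UAS-bla cells. Exposure lasts 17 h at 37 C; beta-lactamase activity is then read by FRET substrate fluorescence after 2 h at room temperature.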

[5] = molecular target: Bile acid receptor (Homo sapiens) (UniProt Q96RI1); assay: qHTS assay to identify small molecule antagonists of the farnesoid-X-receptor (FXR) signaling pathway (AID 743217; active means well fitted inhibition curve with a large enough effect in the signal ratio in the repeat runs, not every such curve was filed as active; the % refers to the signal ratio)
Procedure, shortened: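 Antagonist mode against 50 uM (final) chenodeoxycholic acid stimulation in FXR-bla HEK 293T cells, 16 h at 37 °C. Inhibition detected as reduced beta-lactamase activity via LiveBLAzer B/G FRET fluorescence after 2 h at room temperature.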

[6] = qHTS assay to identify small molecule agonists of the farnesoid-X-receptor (FXR) signaling pathway - cell viability counter screen (AID 743218); further: nearly all actives have a fitted effect of over 45% in size
Procedure, shortened: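 Cytotoxicity counter-screen run in parallel, same wells: FXR-UAS-bla HEK 293T cells dosed 16 h at 37 C, viability read by CellTiter-Glo luminescence after 30 min at room temperature.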

[7] = molecular target: Bile acid receptor (Homo sapiens) (UniProt Q96RI1); assay: qHTS assay to identify small molecule agonists of the farnesoid-X-receptor (FXR) signaling pathway (AID 743220; active means well fitted activation curve with a large enough effect in the signal ratio in the repeat runs, not every such curve was filed as active; the % refers to the signal ratio)
Procedure, shortened: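 Beta-lactamase reporter under UAS control in GeneBLAzer FXR HEK 293T cells (5000/well) measured with LiveBLAzer FRET substrate after 2 h at room temperature. Compound exposure lasted 16 h at 37C.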

[8] = qHTS assay to identify small molecule antagonists of the farnesoid-X-receptor (FXR) signaling pathway - cell viability counter screen (AID 743221; active means well fitted cell-killing curve with a large enough effect in the repeat runs, not every such curve was filed as active; further: nearly all actives have a fitted effect of over 50% in size)
Procedure, shortened: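 Here viability was scored by luminescence after CellTiter-Glo addition to wells already read for beta-lactamase. Prior treatment: compound plus CDCA (50 uM final), 16 h, 37 C, HEK 293T FXR-bla cells.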

[9] = molecular target: Vitamin D3 receptor (Homo sapiens) (UniProt P11473); assay: qHTS assay to identify small molecule agonists of the vitamin D receptor (VDR) signaling pathway (AID 743222; calls by dose curve)
Procedure, shortened: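 Quantitative HTS agonist-mode screen: compounds in DMSO were pin-transferred onto VDR-bla cells and incubated 16 h at 37C, 5% CO2. Reporter activity was detected with LiveBLAzer B/G FRET substrate after 2 h at room temperature.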

[10] = molecular target: Vitamin D3 receptor (Homo sapiens) (UniProt P11473); assay: qHTS assay to identify small molecule antagonists of the vitamin D receptor (VDR) signaling pathway (AID 743223; active means well fitted inhibition curve with a large enough effect in the signal ratio in the repeat runs, not every such curve was filed as active; the % refers to the signal ratio)
Procedure, shortened: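 Inhibition of agonist-driven VDR signalling is scored in VDR-bla cells: 3 nM final 1alpha,25-dihydroxyvitamin D3 plus compound, 16 h at 37C, then beta-lactamase detection by FRET substrate fluorescence after 2 h.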

[11] = qHTS assay to identify small molecule agonists of the vitamin D receptor (VDR) signaling pathway - cell viability counter screen (AID 743224); further: series mostly up to about 63 µM; nearly all actives have a fitted effect of over 50% in size
Procedure, shortened: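 Viability is measured in the same wells as the VDR-bla reporter assay: after 16 h compound treatment and 2 h substrate loading, CellTiter-Glo is added and luminescence read 30 min later.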

[12] = qHTS assay to identify small molecule antagonists of the vitamin D receptor (VDR) signaling pathway - cell viability counter screen (AID 743225); further: nearly all actives have a fitted effect of over 50% in size
Procedure, shortened: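 Compounds were pinned onto VDR-bla HEK 293T cells together with 1-alpha,25-dihydroxyvitamin D3 at 3 nM final. After 16 h at 37C and 5% CO2 plus the reporter readout, cell viability was measured by CellTiter-Glo luminescence (30 min, room temperature).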

[13] = qHTS assay to identify small molecule agonists of the NFkB signaling pathway (AID 1159509; active means well fitted curve in the direction sought with a large enough effect in the signal ratio in the repeat runs, not every such curve was filed as active; the % refers to the signal ratio; further: series mostly up to about 61 µM)
Procedure, shortened: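 ME-180 NFkB-bla, 2,000 cells/well, overnight plating; cpd pinned in DMSO, 5 h 37 C; B/G FRET substrate 1.5 h RT; ex 405, em 460/530 nm.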

[14] = qHTS assay to identify small molecule agonists of the NFkB signaling pathway - cell viability counter screen (AID 1159515; calls by dose curve; further: series mostly up to about 61 µM; nearly all actives have a fitted effect of over 55% in size)
Procedure, shortened: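 Multiplexed viability readout: after the 5 hr compound exposure and 1.5 hr FRET substrate step, CellTiter-Glo reagent went into the same NFkB-bla ME-180 wells; ATP luminescence was measured after 30 min at room temperature.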

[15] = qHTS assay to identify small molecule agonists of the endoplasmic reticulum stress response signaling pathway (AID 1159516; active means well fitted activation curve with a large enough effect in the signal ratio in the repeat runs, not every such curve was filed as active; the % refers to the signal ratio)
Procedure, shortened: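 Tox21 10K library screened in quantitative HTS format on ESRE-bla HeLa cells, a beta-lactamase reporter under ER stress response element control; 5 hr treatment, FRET read.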

[16] = qHTS assay to identify small molecule agonists of the endoplasmic reticulum stress response signaling pathway - cell viability counter screen (AID 1159517; calls by dose curve)
Procedure, shortened: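 HeLa cells carrying an ESRE-driven beta-lactamase reporter receive compound for 5 hr at 37 C. Cell viability is then gauged with CellTiter-Glo by luminescence, 30 min at room temperature.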

[17] = qHTS assay to identify small molecule antagonists of the retinoid-related orphan receptor gamma (ROR-gamma) signaling pathway - cell viability counter screen (AID 1159520); further: nearly all actives have a fitted effect of over 50% in size
Procedure, shortened: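 Cytotoxicity was read from cellular ATP (CellTiter-Glo luminescence) after 16 hr at 37 C with 1 uM doxycycline induction. The inducer was added 2 hr after compound transfer to Tet-on ROR gamma CHO cells.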

[18] = molecular target: Nuclear receptor ROR-gamma (Homo sapiens) (UniProt P51449); assay: qHTS assay to identify small molecule antagonists of the retinoid-related orphan receptor gamma (ROR-gamma) signaling pathway (AID 1159521)
Procedure, shortened: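 Test compounds were applied to Tet-on RORγ CHO cells 2 h ahead of doxycycline hyclate (1 uM final). Luciferase reporter activity was quantified by luminescence after 16 h at 37 C and 5% CO2.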

[19] = qHTS assay to identify small molecule agonists of the AP-1 signaling pathway - cell viability counter screen (AID 1159525; calls by dose curve; further: nearly all actives have a fitted effect of over 55% in size)
Procedure, shortened: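 Luminescent ATP readout (Cell Titer Glo, 30 min RT), normalised to DMSO and tetra n-octyl ammonium bromide controls. Cells were ME-180 AP-1-bla in 0.5% dialyzed FBS Opti-MEM, with a 5 h, 37 °C compound exposure.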

[20] = qHTS assay to identify small molecule agonists of the AP-1 signaling pathway (AID 1159526; calls by dose curve)

Measured: Potency

Bile acid receptor (Homo sapiens), sequence (Q96RI1 whole entry, looked up): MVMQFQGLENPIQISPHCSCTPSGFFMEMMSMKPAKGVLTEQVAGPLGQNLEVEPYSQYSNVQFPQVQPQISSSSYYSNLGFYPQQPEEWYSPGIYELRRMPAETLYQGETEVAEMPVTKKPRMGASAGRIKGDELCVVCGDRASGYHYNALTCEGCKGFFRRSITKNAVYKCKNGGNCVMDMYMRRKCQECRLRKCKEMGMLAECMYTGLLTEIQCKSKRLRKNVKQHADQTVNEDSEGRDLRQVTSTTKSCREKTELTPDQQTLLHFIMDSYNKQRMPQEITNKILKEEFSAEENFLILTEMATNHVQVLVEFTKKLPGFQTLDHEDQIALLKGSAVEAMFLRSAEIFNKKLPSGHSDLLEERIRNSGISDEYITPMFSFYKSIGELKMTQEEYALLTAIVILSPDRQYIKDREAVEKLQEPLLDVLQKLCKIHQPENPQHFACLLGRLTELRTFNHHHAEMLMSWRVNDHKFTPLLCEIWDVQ
Peroxisome proliferator-activated receptor delta (Homo sapiens), sequence (Q03181 whole entry, looked up): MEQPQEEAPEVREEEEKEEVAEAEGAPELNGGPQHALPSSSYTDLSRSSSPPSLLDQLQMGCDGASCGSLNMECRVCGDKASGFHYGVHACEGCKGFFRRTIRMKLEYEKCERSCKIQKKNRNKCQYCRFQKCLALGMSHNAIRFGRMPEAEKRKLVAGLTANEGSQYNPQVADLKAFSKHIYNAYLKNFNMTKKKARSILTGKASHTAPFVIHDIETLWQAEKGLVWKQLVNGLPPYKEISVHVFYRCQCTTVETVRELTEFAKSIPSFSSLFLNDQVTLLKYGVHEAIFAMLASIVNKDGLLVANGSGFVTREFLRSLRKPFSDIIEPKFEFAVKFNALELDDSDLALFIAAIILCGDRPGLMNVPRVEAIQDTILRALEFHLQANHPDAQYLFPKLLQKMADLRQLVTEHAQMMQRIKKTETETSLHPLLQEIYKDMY
Vitamin D3 receptor (Homo sapiens), sequence (P11473 whole entry, looked up): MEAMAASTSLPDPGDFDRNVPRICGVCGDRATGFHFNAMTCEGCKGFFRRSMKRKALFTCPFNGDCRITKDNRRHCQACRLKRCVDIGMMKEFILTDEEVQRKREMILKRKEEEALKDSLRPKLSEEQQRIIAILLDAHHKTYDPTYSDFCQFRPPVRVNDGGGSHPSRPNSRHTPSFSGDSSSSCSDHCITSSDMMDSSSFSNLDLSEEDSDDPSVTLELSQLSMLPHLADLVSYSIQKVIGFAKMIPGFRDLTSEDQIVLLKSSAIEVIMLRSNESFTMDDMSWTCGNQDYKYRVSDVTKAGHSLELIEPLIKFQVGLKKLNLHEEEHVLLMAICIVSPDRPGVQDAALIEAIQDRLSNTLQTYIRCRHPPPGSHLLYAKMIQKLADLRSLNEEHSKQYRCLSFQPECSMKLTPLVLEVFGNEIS

COC(=O)C(C)Oc1ccc(Oc2ccc(Cl)cc2Cl)cc1 (stereo unspecified)
inactive: all assays above

CCCCOC(=O)c1ccccc1N
not listed: [6] | [9] | [11]
inactive: all other assays above

Fc1cc(Br)ccc1CBr
not listed: [6]
inactive: all other assays above

COP(=S)(OC)Oc1ccc(S(N)(=O)=O)cc1
inactive: all assays above
